Where a name gives a salt, the structure may show the parent alone.

The text below walks through data of the supplement of paper PMC9950053.

The test system of the assay is Danio rerio larvae (5 dpf). Kind of assay: excitability (activity period 17 minus period 16, 1-s interval sound) minus DMSO control (percentage points); higher = more acoustic excitability than DMSO larvae. Conditions: 10 µM; exposure time: 3 h pre-incubation + 3 h imaging. The protocol:
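Wild-type 5 dpf zebrafish larvae (n=48 per drug, 96-well plates, 28.5 °C) were exposed to Tocris FDA-approved library compounds at 10 µM (0.1% DMSO) for 3 h before and 3 h during imaging. Images were taken every 6 s during visual and acoustic stimuli, and larvae were tracked with Z-LaP Tracker. Each measure is the treated-group mean minus the DMSO control mean (n=844), in percentage points. This mapping covers compounds with 5-character plate codes.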
As for `CCCc1nn(C)c2c(=O)[nH]c(-c3cc(S(=O)(=O)N4CCN(C)CC4)ccc3OCC)nc12` [Sildenafil citrate], the excitability was 4.28.

With `CNC(=O)c1cc(Oc2ccc(NC(=O)Nc3ccc(Cl)c(C(F)(F)F)c3)cc2)ccn1` [Sorafenib], the excitability was 13.1.

In the case of `C[C@H]1O[C@H](O[C@H]2[C@H](O)[C@@H](O)[C@@H](O[C@H]3[C@H](O)[C@@H](O)C(O)O[C@@H]3CO)O[C@@H]2CO)[C@H](O)[C@@H](O)[C@@H]1N[C@H]1C=C(CO)[C@@H](O)[C@H](O)[C@H]1O` (some centres not stated) [Acarbose], the excitability is -4.36.

With `O=C(O)C[C@H](O)C[C@H](O)/C=C/c1c(C2CC2)nc2ccccc2c1-c1ccc(F)cc1` [Pitavastatin calcium], the excitability was -1.16.

Turning to `CC(C)OC(=O)C(C)(C)Oc1ccc(C(=O)c2ccc(Cl)cc2)cc1` [Fenofibrate], the excitability came out at 4.72.

On to `Cc1cc2c(s1)Nc1ccccc1N=C2N1CCN(C)CC1` [Olanzapine], for which the excitability was determined as 2.72.

Consider `CNS(=O)(=O)Cc1ccc2[nH]cc(CCN(C)C)c2c1` [Sumatriptan succinate], for which the excitability is -4.97.

Turning to `COCCc1ccc(OCC(O)CNC(C)C)cc1` (configuration not stated) [Metoprolol tartrate], the excitability is -6.24.

Consider `NC(=O)OCC(COC(N)=O)c1ccccc1` [Felbamate], for which the excitability is -3.94.

In the case of `O=c1n(CCCN2CCN(c3cccc(Cl)c3)CC2)nc2ccccn12` [Trazodone hydrochloride], the excitability was found to be 20.3.

With `CC(C)(C(=O)O)c1ccc(C(O)CCCN2CCC(C(O)(c3ccccc3)c3ccccc3)CC2)cc1` (configuration not stated) [Fexofenadine hydrochloride], the excitability is -5.03.

For the molecule `NS(=O)(=O)c1cc2c(cc1Cl)NC(C1CC3C=CC1C3)NS2(=O)=O` (configuration not stated) [Cyclothiazide], the excitability came out at 0.365.

With `N#C[C@@H]1C[C@@H]2C[C@@H]2N1C(=O)[C@@H](N)C12CC3CC(CC(O)(C3)C1)C2` [Saxagliptin hydrochloride], the excitability amounted to 2.14.

Consider `CCc1nc(N)nc(N)c1-c1ccc(Cl)cc1` [Pyrimethamine], for which the excitability was 6.57.

Regarding `C#CCN[C@@H]1CCc2ccccc21` [Rasagiline mesylate], the excitability was -0.121.

In the case of `CN[C@H]1CC[C@@H](c2ccc(Cl)c(Cl)c2)c2ccccc21` [Sertraline hydrochloride], the excitability was 10.4.

`COc1ccccc1Oc1c(NS(=O)(=O)c2ccc(C(C)(C)C)cc2)nc(-c2ncccn2)nc1OCCO` [Bosentan]: the excitability is -2.37.

Turning to `CC(=O)Oc1cc2c(s1)CCN(C(C(=O)C1CC1)c1ccccc1F)C2` (configuration not stated) [Prasugrel], the excitability was 5.89.

Take `OCc1cc(C(O)CNCCCCCCOCCCCc2ccccc2)ccc1O` (configuration not stated) [Salmeterol xinafoate]: the excitability is 13.1.

`CC(=O)Nc1ccc(O)cc1` [Acetaminophen]: the excitability is -1.73.

Regarding `COc1cc(N)c(Cl)cc1C(=O)NC1CCN(CCCOc2ccc(F)cc2)CC1OC` (configuration not stated) [Cisapride], the excitability stood at 18.5.

Turning to `COc1cc2nccc(Oc3ccc(NC(=O)C4(C(=O)Nc5ccc(F)cc5)CC4)cc3)c2cc1OC`, the excitability was 16.9.

As for `CN(C)CCc1c[nH]c2ccc(C[C@H]3COC(=O)N3)cc12` [Zolmitriptan], the excitability came out at 4.24.

Take `CN(C)C(=N)NC(=N)N` [Metformin hydrochloride]: the excitability is 6.55.

As for `CC(C)COCC(CN(Cc1ccccc1)c1ccccc1)N1CCCC1` (configuration not stated) [Bepridil hydrochloride], the excitability amounted to 14.7.

Take `N#Cc1ccc2[nH]cc(CCCCN3CCN(c4ccc5oc(C(N)=O)cc5c4)CC3)c2c1` [Vilazodone hydrochloride]: the excitability was found to be 17.

For the molecule `CC[C@H]1OC(=O)[C@H](C)[C@@H](O[C@H]2C[C@@](C)(OC)[C@@H](O)[C@H](C)O2)[C@H](C)[C@@H](O[C@@H]2O[C@H](C)C[C@H](N(C)C)[C@H]2O)[C@](C)(O)C[C@@H](C)CN(C)[C@H](C)[C@@H](O)[C@]1(C)O` [Azithromycin], the excitability came out at 15.8.

Regarding `C[C@@H]1C[C@H]2[C@@H]3CCC4=CC(=O)C=C[C@]4(C)[C@@]3(F)[C@@H](O)C[C@]2(C)[C@@]1(O)C(=O)CO` [Dexamethasone], the excitability was -4.14.

Turning to `COc1cc([C@@H]2c3cc4c(cc3[C@@H](O[C@@H]3O[C@@H]5CO[C@@H](C)O[C@H]5[C@H](O)[C@H]3O)[C@H]3COC(=O)[C@H]23)OCO4)cc(OC)c1O` [Etoposide], the excitability amounted to 9.95.

On to `Clc1ccc2nsnc2c1NC1=NCCN1` [Tizanidine hydrochloride], for which the excitability turned out to be 6.39.

Regarding `OCCN1C[C@H](O)[C@@H](O)[C@H](O)[C@H]1CO` [Miglitol], the excitability worked out at 4.04.

For `CCCC1O[C@@H]2C[C@H]3[C@@H]4CCC5=CC(=O)C=C[C@]5(C)[C@H]4[C@@H](O)C[C@]3(C)[C@]2(C(=O)CO)O1` (some centres not stated) [Budesonide], the excitability amounted to 1.14.

For `COc1ccccc1OCC(O)CN1CCN(CC(=O)Nc2c(C)cccc2C)CC1` (configuration not stated) [Ranolazine dihydrochloride], the excitability is 4.28.

Regarding `OC(c1cc(C(F)(F)F)nc2c(C(F)(F)F)cccc12)C1CCCCN1` (configuration not stated) [Mefloquine hydrochloride], the excitability was determined as 13.3.

Take `CCCCCCCN(CC)CCCC(O)c1ccc(NS(C)(=O)=O)cc1` (configuration not stated) [Ibutilide hemifumarate]: the excitability was 13.3.

As for `O=C1CCc2ccc(OCCCCN3CCN(c4cccc(Cl)c4Cl)CC3)cc2N1` [Aripiprazole], the excitability is 16.5.

Turning to `CNCc1ccc(-c2[nH]c3cc(F)cc4c3c2CCNC4=O)cc1` [Rucaparib camsylate], the excitability turned out to be 13.1.
